From PubChem BioAssay AID1159580 (chemical genetic matrix, 2015)
About 2,000 (36%) of roughly 5,500 compounds were called active. Inconclusive results (about 18%) are left out. Rule as the data show it: active = normalized growth mostly below about 0.91 (no sharp cut-off); inconclusive = no clear call, values can overlap the other calls; inactive = mostly above about 0.92. The list shows a part of the results.

Experiment: chemical genetic growth profiling, strain panel (AID 1159580);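 also: tested at 20 µM; growth read once vehicle control cultures reached saturation at 30 °C; 1 = growth at the plate median or of vehicle wells; lower values mean less growth of the strain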
Settings: growth OD
[1] = S. cerevisiae deletion strains, locus YHR030C, strain SLT2, active compounds read low

Measured: normalized growth

O=C(Nc1ccc(Cl)c(Cl)c1)c1ccccc1
inactive: S. cerevisiae deletion strains, locus YDL101C, strain DUN1, active compounds read low 0.931 | S. cerevisiae deletion strains, locus YDR150W, strain NUM1, active compounds read low 0.889 | S. cerevisiae deletion strains, locus YNL128W, strain TEP1, active compounds read low 0.933 | S. cerevisiae deletion strains, locus YNL153C, strain GIM3, active compounds read low 0.942
active: S. cerevisiae deletion strains, locus YAL013W, strain DEP1, active compounds read low 0.885 | S. cerevisiae deletion strains, locus YBR229C, strain ROT2, active compounds read low 0.892 | S. cerevisiae deletion strains, locus YEL061C, strain CIN8, active compounds read low 0.813 | S. cerevisiae deletion strains, locus YGR078C, strain PAC10, active compounds read low 0.84 | [1] 0.579 | S. cerevisiae deletion strains, locus YHR087W, strain rtc3, active compounds read low 0.846 | S. cerevisiae deletion strains, locus YJR043C, strain POL32, active compounds read low 0.906 | S. cerevisiae deletion strains, locus YJR075W, strain HOC1, active compounds read low 0.771 | S. cerevisiae deletion strains, locus YLR039C, strain RIC1, active compounds read low 0.271 | S. cerevisiae deletion strains, locus YLR058C, strain SHM2 (second series), active compounds read low 0.876 | S. cerevisiae deletion strains, locus YLR085C, strain ARP6, active compounds read low 0.504 | S. cerevisiae deletion strains, locus YLR262C, strain YPT6, active compounds read low 0.318 | S. cerevisiae deletion strains, locus YML094W, strain GIM5, active compounds read low 0.797 | S. cerevisiae deletion strains, locus YMR219W, strain ESC1, active compounds read low 0.895 | S. cerevisiae deletion strains, locus YMR307W, strain GAS1, active compounds read low 0.453 | S. cerevisiae deletion strains, locus YNL298W, strain CLA4 (second series), active compounds read low 0.747 | S. cerevisiae deletion strains, locus YNL322C, strain KRE1, active compounds read low 0.8 | S. cerevisiae deletion strains, locus YNR030W, strain Alg12, active compounds read low 0.761 | S. cerevisiae deletion strains, locus YPL055C, strain LGE1, active compounds read low 0.754 | S. cerevisiae deletion strains, locus YPL241C, strain CIN2, active compounds read low 0.754 | S. cerevisiae deletion strains, locus YPR135W, strain CTF4, active compounds read low 0.406 | S. cerevisiae strains, strain wild type, active compounds read low 0.908

O=C(Nc1ccc(C(=O)O)c(O)c1)c1ccccc1
inactive: S. cerevisiae deletion strains, locus YAL021C, strain ccr4, active compounds read low 0.968 | S. cerevisiae deletion strains, locus YAL026C, strain drs2, active compounds read low 0.982 | S. cerevisiae deletion strains, locus YAL030W, strain snc1, active compounds read low 0.952 | S. cerevisiae deletion strains, locus YBL061C, strain skt5, active compounds read low 0.977 | S. cerevisiae deletion strains, locus YBR009C, strain hhf1, active compounds read low 0.97 | S. cerevisiae deletion strains, locus YBR023C, strain chs3, active compounds read low 0.991 | S. cerevisiae deletion strains, locus YBR171W, strain sec66, active compounds read low 0.968 | S. cerevisiae deletion strains, locus YBR231C, strain swc5, active compounds read low 0.972 | S. cerevisiae deletion strains, locus YBR279W, strain paf1, active compounds read low 0.989 | S. cerevisiae deletion strains, locus YCL011C, strain gbp2, active compounds read low 0.979 | S. cerevisiae deletion strains, locus YCL016C, strain dcc1, active compounds read low 0.979 | S. cerevisiae deletion strains, locus YCL061C, strain MRC1, active compounds read low 0.989 | S. cerevisiae deletion strains, locus YCL069W, strain vba3, active compounds read low 0.987 | S. cerevisiae deletion strains, locus YCR088W, strain abp1, active compounds read low 0.987 | S. cerevisiae deletion strains, locus YDL005C, strain med2, active compounds read low 0.978 | S. cerevisiae deletion strains, locus YDL040C, strain nat1, active compounds read low 0.976 | S. cerevisiae deletion strains, locus YDR001C, strain nth1, active compounds read low 0.964 | S. cerevisiae deletion strains, locus YDR069C, strain doa4, active compounds read low 0.974 | S. cerevisiae deletion strains, locus YDR137W, strain rgp1, active compounds read low 0.916 | S. cerevisiae deletion strains, locus YDR159W, strain sac3, active compounds read low 0.985 | S. cerevisiae deletion strains, locus YDR195W, strain ref2 0.952 | S. cerevisiae deletion strains, locus YDR297W, strain sur2, active compounds read low 0.976 | S. cerevisiae deletion strains, locus YDR334W, strain swr1, active compounds read low 0.942 | S. cerevisiae deletion strains, locus YDR335W, strain msn5, active compounds read low 0.972 | S. cerevisiae deletion strains, locus YDR392W, strain spt3, active compounds read low 0.986 | S. cerevisiae deletion strains, locus YEL003W, strain gim4, active compounds read low 0.974 | S. cerevisiae deletion strains, locus YEL037C, strain rad23, active compounds read low 0.992 | S. cerevisiae deletion strains, locus YEL061C, strain CIN8 (second series), active compounds read low 0.976 | S. cerevisiae deletion strains, locus YER015W, strain faa2, active compounds read low 0.968 | S. cerevisiae deletion strains, locus YER016W, strain bim1, active compounds read low 0.979 | S. cerevisiae deletion strains, locus YER111C, strain swi4, active compounds read low 0.992 | S. cerevisiae deletion strains, locus YER155C, strain BEM2 (second series), active compounds read low 0.967 | S. cerevisiae deletion strains, locus YFR010W, strain ubp6, active compounds read low 0.963 | S. cerevisiae deletion strains, locus YGL167C, strain pmr1, active compounds read low 0.989 | S. cerevisiae deletion strains, locus YGL173C, strain kem1, active compounds read low 0.967 | S. cerevisiae deletion strains, locus YGL227W, strain vid30, active compounds read low 0.974 | S. cerevisiae deletion strains, locus YGL240W, strain doc1, active compounds read low 0.977 | S. cerevisiae deletion strains, locus YGL253W, strain hxk2, active compounds read low 0.986 | S. cerevisiae deletion strains, locus YHR013C, strain ard1, active compounds read low 0.962 | S. cerevisiae deletion strains, locus YHR027C, strain rpn1, active compounds read low 0.964 | [1] 0.937 | S. cerevisiae deletion strains, locus YHR079C, strain IRE1, active compounds read low 0.939 | S. cerevisiae deletion strains, locus YHR142W, strain chs7, active compounds read low 0.968 | S. cerevisiae deletion strains, locus YJL092W, strain hpr5, active compounds read low 0.999 | S. cerevisiae deletion strains, locus YJL095W, strain BCK1 (second series), active compounds read low 0.981 | S. cerevisiae deletion strains, locus YJL095W, strain BCK1, active compounds read low 0.976 | S. cerevisiae deletion strains, locus YJL115W, strain asf1, active compounds read low 0.974 | S. cerevisiae deletion strains, locus YJL129C, strain trk1, active compounds read low 0.999 | S. cerevisiae deletion strains, locus YJL154C, strain vps35, active compounds read low 0.965 | S. cerevisiae deletion strains, locus YJL164C, strain tpk1, active compounds read low 0.983 | S. cerevisiae deletion strains, locus YJL166W, strain qcr8, active compounds read low 0.973 | S. cerevisiae deletion strains, locus YJL187C, strain SWE1, active compounds read low 0.984 | S. cerevisiae deletion strains, locus YJR066W, strain TOR1, active compounds read low 0.908 | S. cerevisiae deletion strains, locus YKL160W, strain elf1, active compounds read low 0.981 | S. cerevisiae deletion strains, locus YKR026C, strain gcn3, active compounds read low 0.99 | S. cerevisiae deletion strains, locus YKR091W, strain srl3, active compounds read low 0.984 | S. cerevisiae deletion strains, locus YLL001W, strain dnm1, active compounds read low 0.983 | S. cerevisiae deletion strains, locus YLL026W, active compounds read low 0.958 | S. cerevisiae deletion strains, locus YLL041C, strain sdh2, active compounds read low 0.979 | S. cerevisiae deletion strains, locus YLR027C, strain aat2, active compounds read low 0.968 | S. cerevisiae deletion strains, locus YLR113W, strain HOG1, active compounds read low 0.974 | S. cerevisiae deletion strains, locus YLR221C, strain rsa3, active compounds read low 0.984 | S. cerevisiae deletion strains, locus YLR258W, strain gsy2, active compounds read low 0.987 | S. cerevisiae deletion strains, locus YLR262C, strain YPT6 (second series), active compounds read low 0.938 | S. cerevisiae deletion strains, locus YLR320W, strain mms22, active compounds read low 0.973 | S. cerevisiae deletion strains, locus YLR342W, strain FKS1, active compounds read low 0.978 | S. cerevisiae deletion strains, locus YLR357W, strain rsc2, active compounds read low 1 | S. cerevisiae deletion strains, locus YLR370C, strain arc18, active compounds read low 0.975 | S. cerevisiae deletion strains, locus YLR384C, strain iki3, active compounds read low 0.962 | S. cerevisiae deletion strains, locus YML120C, strain ndi1, active compounds read low 0.986 | S. cerevisiae deletion strains, locus YMR058W, strain fet3, active compounds read low 0.984 | S. cerevisiae deletion strains, locus YMR125W, strain sto1, active compounds read low 0.984 | S. cerevisiae deletion strains, locus YMR129W, active compounds read low 0.989 | S. cerevisiae deletion strains, locus YMR205C, strain PFK2, active compounds read low 0.969 | S. cerevisiae deletion strains, locus YMR231W, strain pep5, active compounds read low 0.984 | S. cerevisiae deletion strains, locus YNL071W, strain lat1, active compounds read low 0.978 | S. cerevisiae deletion strains, locus YNL183C, strain NPR1, active compounds read low 0.92 | S. cerevisiae deletion strains, locus YNL209W, strain ssb2, active compounds read low 0.957 | S. cerevisiae deletion strains, locus YNL248C, strain rpa49, active compounds read low 0.986 | S. cerevisiae deletion strains, locus YNL322C, strain KRE1 (second series), active compounds read low 0.97 | S. cerevisiae deletion strains, locus YNR049C, strain mso1, active compounds read low 0.967 | S. cerevisiae deletion strains, locus YOR001W, strain rrp6, active compounds read low 0.982 | S. cerevisiae deletion strains, locus YOR070C, strain gyp1, active compounds read low 0.976 | S. cerevisiae deletion strains, locus YOR080W, strain dia2, active compounds read low 0.975 | S. cerevisiae deletion strains, locus YOR083W, strain WHI5, active compounds read low 0.984 | S. cerevisiae deletion strains, locus YOR106W, strain vam3, active compounds read low 0.989 | S. cerevisiae deletion strains, locus YOR231W, strain MKK1, active compounds read low 0.941 | S. cerevisiae deletion strains, locus YOR265W, strain rbl2, active compounds read low 0.988 | S. cerevisiae deletion strains, locus YOR270C, strain vph1, active compounds read low 0.972 | S. cerevisiae deletion strains, locus YOR290C, strain snf2, active compounds read low 0.99 | S. cerevisiae deletion strains, locus YPL051W, strain arl3, active compounds read low 0.981 | S. cerevisiae deletion strains, locus YPL078C, strain atp4, active compounds read low 0.97 | S. cerevisiae deletion strains, locus YPL106C, strain sse1, active compounds read low 0.918 | S. cerevisiae deletion strains, locus YPL240C, strain hsp82, active compounds read low 0.982 | S. cerevisiae deletion strains, locus YPL256C, strain CLN2, active compounds read low 0.963
